# Assay results reported in PubChem BioAssay (EPA / NIEHS).
# Activity calls are given as the source filed them. How the source made its calls: active means hit-call score of the fitted dose curve at least 0.9, where 1 is the maximum; inactive means score below 0.9.
# Read-out: Monokine induced gamma interferon (MIG), CXCL9 (gene 4283)
# Assay: BSK_hDFCGF_MIG: BioMAP Diversity Plus: hDFCGF Assay for Monokine induced gamma interferon (MIG) Biomarker Activity (AID 2283063)
# Conditions: primary human foreskin fibroblasts; actives raise or lower the signal
# Protocol: BSK_hDFCGF is a cell-based, multiplexed-readout assay that uses foreskin fibroblast, a human skin primary cell, with measurements taken at 24 hours after chemical dosing in a 96-well plate.BSK_hDFCGF_MIG is an assay component measured in the BSK_hDFCGF assay. It measures MIG antibody related to regulation of gene expression using ELISA technology.Data from the assay component BSK_hDFCGF_MIG was analyzed into 1 assay endpoint. This assay endpoint, BSK_hDFCGF_MIG, was analyzed with bidirectional fitting relative to DMSO as the negative control and baseline of activity. Using a type of binding reporter, gain or loss-of-signal activity can be used to understand changes in the signaling as they relate to the gene CXCL9. Furthermore, this assay endpoint can be referred to as a primary readout, because this assay has produced multiple assay endpoints where this one serves a signaling function. To generalize the intended target to other relatable targets, this assay endpoint is annotated to the cytokine intended target family, where the subfamily is chemotactic factor.
# The levels of cell surface (or secreted, indicated by the prefix "s") biomarker endpoints were measured by ELISA. Overt cytotoxicity to cells in confluent adherent cultures (all systems other than the BT system) was assessed by measuring total protein levels using sulforhodamine B (SRB) staining in parallel cultures at the time of biomarker measurements, indicated as SRB endpoints. For proliferation assays for adherent cell types, individual cell types are cultured at sub-confluence and relative cell numbers quantified by SRB staining at time points optimized for each system (48 h: 3C and CASM3C systems; 72 h: BT and HDF3CGF systems; 96 h: SAg system). SRB was performed by staining cells with 0.1% SRB after fixation with 10% TCA and reading wells at 560 nm.Viability and proliferation of PBMC (T cells) was quantified by Alamar Blue reduction for the SAg and BT systems. For PBMC viability (referred to as PBMC Cytotoxicity within the assay endpoint names), cells were plated (75,000/well in a 96-well plate) and then chemical samples added for 1 h before addition of activators, SEB and TSST-1 (20 ng/mL final concentration each). Cells were incubated for 90 h. Then, Alamar Blue (20 uL/well) (Invitrogen, Cat DAL1100) was added for 6 h, and the plates were read with a fluorescence microplate reader at 546/580 nm (excitation/emission). For PBMC proliferation, cells were plated and activated as above but incubated for only 16 h prior to addition of Alamar Blue. Plates were read after 6 h.
Compound,outcome,AC50
Oc1ccc2c(c1)OC[C@@H](N1CCC(O)(c3ccc(F)cc3)CC1)[C@H]2O,inactive,–
NC(=O)Cn1c(=O)cc(CCN2CCN(c3nccc4sccc34)CC2)c2ccc(F)cc21,inactive,–
CC1=C(/C=C/C(C)=C/C=C/C(C)=C/CO)C(C)(C)CCC1,–,27 µM (active)
CC(C)(C)c1cc(O)c(C(C)(C)C)cc1O,–,20 µM (active)
Oc1ccc2ccccc2c1N=Nc1ccccc1,inactive,–
C[Si]1(C)O[Si](C)(C)O[Si](C)(C)O[Si](C)(C)O1,inactive,–
C=CCOC(=O)c1ccccc1C(=O)OCC=C,inactive,–
O=[N+]([O-])C(CO)(CO)CO,inactive,–
Cc1nc(-c2ccc3c(c2)CCN(CCC2CCC(NC(=O)/C=C/c4ccc(F)cc4)CC2)CC3)no1 (stereo not given),inactive,–
O=c1[nH]cc(F)c(=O)[nH]1,inactive,–
CCNc1cccc(C)c1,inactive,–
CCCc1cc(=O)[nH]c(=S)[nH]1,inactive,–
O=C(O)CCCCC(=O)O,inactive,–
C1CCC(SSC2CCCCC2)CC1,inactive,–
Cc1c(C(=O)O)c(O)cc2c1C(=O)c1c(O)c([C@@H]3O[C@H](CO)[C@@H](O)[C@H](O)[C@H]3O)c(O)c(O)c1C2=O,inactive,–
CC1(C)CC(N=C=O)CC(C)(CN=C=O)C1 (stereo not given),inactive,–
OC[C@@H](O)[C@@H](O)[C@H](O)[C@H](O)CO,inactive,–
NS(=O)(=O)c1cc2c(cc1Cl)NCNS2(=O)=O,inactive,–
CC(=O)C(C)=CC1C(C)=CCCC1(C)C (stereo not given),inactive,–
CCCCc1ccc2c(n1)[C@@H](c1ccc(OC)cc1C[C@H](C)C(=O)O)[C@H](C(=O)O)[C@H]2c1ccc2c(c1)OCO2,inactive,–

Compound,outcome,AC50
CN1CCCC1=O,inactive,–
O=C(OCCCCCOC(=O)c1ccccc1)c1ccccc1,inactive,–
C[C@]12C=CC(=O)C=C1CC[C@@H]1[C@@H]2C(=O)C[C@@]2(C)[C@H]1CC[C@]2(O)C(=O)CO,inactive,–
Cc1ccc(Cl)cc1,inactive,–
COc1ccc(C)cc1N,inactive,–
CCCCCCCCCCC,inactive,–
Cc1cccc(C)c1O,inactive,–
CC=Cc1ccc(O)c(OC)c1,inactive,–
CCCCCC(=O)O,inactive,–
COCCOCCOC,inactive,–
CCCCCCCC=O,inactive,–
CNCc1cc(F)ccc1Oc1ccc(Cl)c(Cl)c1,inactive,–
c1cc(-c2ccncc2)ccn1,inactive,–
Cc1cccc([N+](=O)[O-])c1C,inactive,–
Cc1ccc(C)c(O)c1C,inactive,–
COc1cc(S(=O)(=O)O)c(C)cc1N=Nc1c(O)ccc2cc(S(=O)(=O)O)ccc12,inactive,–
CN1CCN(Cc2cc(-c3ccc4[nH]c(=O)oc4c3)co2)[C@@H](c2ccc(F)cc2)C1,inactive,–
Nc1ccccc1N,inactive,–
CCCCCCCCCCCCCCCCCC(=O)O,inactive,–
COCCOC[C@H](CC1(C(=O)NC2CCC(C(=O)O)CC2)CCCC1)C(=O)Oc1ccc2c(c1)CCC2 (stereo not given in full),inactive,–
